Gal4-VP16 FLuc = VP16 counterscreen qHTS for inhibitors of ROR gamma transcriptional activity; Drosophila S2 Gal4-VP16 UAS-luciferase, luminescence, 20 h; Potency, µM (doses to about 53.6 µM), inactives show top-dose activity, negative = inhibition, actives largely listed as inhibitors; 3.5% of 310,000 active; AID 2546, 2010;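 further: Gal4-VP16 expression switched on by copper sulfate through the metallothionein promoter; potency means the concentration at half of the fitted maximal effect; on the % scale 0 is the no-effect control and ±100 the full control effect; nearly all actives have a fitted effect of over 50% in size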
RORg inh = qHTS for inhibitors of ROR gamma transcriptional activity. AID 2551, 2010. Potency, µM (top dose mostly 53.6 µM), for inactives: top-dose activity change, negative = inhibition, most hits filed as inhibitors. Nuclear receptor ROR-gamma (Mus musculus), P51450. 5.4% of 310,000 active. Drosophila S2 Gal4-RORgamma UAS-luciferase reporter, 20 h; further: potency means the concentration at half of the fitted maximal effect; on the % scale 0 is the no-effect control and ±100 the full control effect; nearly all actives have a fitted effect of over 60% in size
Target sequence (P51450 whole entry, looked up, the tested form may be a part): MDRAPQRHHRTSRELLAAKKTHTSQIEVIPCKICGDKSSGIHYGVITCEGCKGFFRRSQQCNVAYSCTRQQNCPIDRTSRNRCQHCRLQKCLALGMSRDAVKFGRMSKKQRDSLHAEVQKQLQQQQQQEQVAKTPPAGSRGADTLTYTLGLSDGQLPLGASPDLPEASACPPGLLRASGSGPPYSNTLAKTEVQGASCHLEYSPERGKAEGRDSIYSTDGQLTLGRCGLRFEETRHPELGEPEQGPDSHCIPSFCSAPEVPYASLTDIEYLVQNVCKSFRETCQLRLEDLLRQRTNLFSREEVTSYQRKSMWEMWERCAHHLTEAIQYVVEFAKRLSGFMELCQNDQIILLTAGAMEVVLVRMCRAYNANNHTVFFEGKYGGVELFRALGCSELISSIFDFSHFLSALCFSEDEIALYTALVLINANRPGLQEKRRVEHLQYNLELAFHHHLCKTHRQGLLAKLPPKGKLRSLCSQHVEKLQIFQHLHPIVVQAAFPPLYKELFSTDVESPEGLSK
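Using a luciferase readout, inhibitors were identified by reduced reporter activity in Drosophila cells coexpressing a copper-inducible Gal4–ROR gamma fusion and UAS-driven Photinus luciferase, incubated 20 hr after 700 uM copper sulfate.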
TRPV1 ag = HTS Assay for Compounds that Act as Agonists of the Vanilloid Receptor 1; Transient receptor potential cation channel subfamily V member 1 (Homo sapiens), Q8NER1; TRPV1-expressing cells, Fluo-8 calcium influx, agonist mode; activation, % at 8.33 µM; 0.19% of 320,000 active; AID 540275, 2011; in the data active means activation above about 80%; inconclusive means between about 30% and that limit; further: 0% is about no effect
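Cells expressing TRPV1 were dye-loaded with Fluo-8 and read kinetically: 10 s baseline, 3 min after compound (agonist portion), then 2 min after EC20 capsaicin (allosteric enhancer portion). Calcium-bound dye fluorescence at 480/520 nm.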
uPA surface inh = qHTS for Inhibitors of Cell Surface uPA Generation; 0.31% of 330,000 active; AID 540303, 2011; cell surface uPA generation assay, qHTS; Potency, µM (titrated, usually from 38.3 µM), inactives show at the highest dose activity change, negative = inhibition, actives largely listed as inhibitors; active means well fitted inhibition curve with a large enough effect; inconclusive means small, poorly fitted or top-dose-only effect; inactive means no such curve, though single readings can be large or run the other way; tested in mouse RAW 264.7 cells; further: potency means the concentration at half of the fitted maximal effect; on the % scale 0 is the no-effect control and ±100 the full control effect; nearly all actives have a fitted effect of over 55% in size
TRPV1 potentiator = HTS Assay for Compounds that Act as Potentiators of the Vanilloid Receptor 1; Transient receptor potential cation channel subfamily V member 1 (Homo sapiens), Q8NER1; potentiation, % at 8.33 µM; 0.02% of 320,000 active; TRPV1-expressing cells, Fluo-8 calcium influx, capsaicin EC20 potentiation; in the data active means potentiation above about 80%; inconclusive means between about 30% and that limit; further: 0% is about no effect
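Cells expressing TRPV1 were dye-loaded with Fluo-8 and read kinetically: 10 s baseline, 3 min after compound (agonist portion), then 2 min after EC20 capsaicin (allosteric enhancer portion). Calcium-bound dye fluorescence at 480/520 nm.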
* marks the source's active call; other numbers are inactive results; u = inconclusive; x = no result shown; [ ] = remark or other dose. The list is not random: actives were taken first. Their share in the collection is about 5.8%. Unless noted, the call rests on the fitted dose curve; in most records, active means well fitted curve in the direction sought with a large enough effect; inconclusive means small, poorly fitted or top-dose-only effect, or another doubt; inactive means no such curve, though single readings can be large; an effect the other way counts as inactive or inconclusive.

SMILES	Gal4-VP16 FLuc	RORg inh	TRPV1 ag	uPA surface inh	TRPV1 potentiator
CCCn1c(C(CO)Nc2nc(-c3cccc(Br)c3)cs2)nc2ccccc21 (configuration not stated)	u	12.6µM*	3.4	7.3%	-9.3
COc1cccc(N2CCN(C(=O)c3ccc4nc(N5CCC(C)CC5)sc4c3)CC2)c1	-20.1%	12.6µM*	u	x	-10.1
COc1ccc(C(=O)Nc2cc(C(C)=O)c(C)oc2=O)cc1	u	11.2µM*	-0.8	-12.1%	5.8
CCCCNC(=O)C1CC(=O)N(c2ccc(OC)cc2)C1c1ccc(OC)cc1 (configuration not stated)	-2.3%	-0.9%	-1.7	3.7%	13.0
CCOc1ccc(C(=O)Nc2cccc(C(=O)O)c2C)cc1Cl	1.58µM*	-38.8%	-0.5	-0.1%	0.3
NNC(=S)Nc1ccc(OC(F)(F)F)cc1	u	u	-2.8	3.6%	-6.8
CC(=O)Oc1ccc2nc(CN3C(=O)c4ccc([N+](=O)[O-])cc4C3=O)oc(=O)c2c1	0.3%	-5.8%	0.1	-0.1%	26.0
c1ccc(-c2ccc(-c3ccccc3)[nH]2)cc1	x	x	x	-1.5%	x
Fc1ccc(CNC(=S)Nc2ccc(OC(F)F)cc2)cc1	u	11.2µM*	u	-17.3%	9.5
CC[C@@H](c1ccccc1)n1c(=O)n2n(c1=O)[C@H]1[C@H](O)[C@H]3O[C@@H]3/C(=N/OCC(C)C)[C@@H]1CC2	5.3%[10 µM]	-1.3%[10 µM]	x	x	x
NNC(=O)c1cccc(O)c1	1.0%	2.5%	2.4	-2.0%	-2.8
Cc1ccc(Cn2cccc2/C=N/NC(=S)Nc2ccc(C)cc2)cc1	3.98µM*	0.398µM*	1.2	4.0%	-0.1
CC(C)(C)c1ccc(-c2n[nH]c(=S)n2C2CCCC2)cc1	4.47µM*	2.51µM*	13.5	x	-7.1
CCc1ccc(NC(=O)C2CCC(CNS(=O)(=O)c3ccc4c(c3)CC(C)N4C(C)=O)CC2)cc1 (configuration not stated)	x	x	1.6	x	2.8
COC(=O)N1C(=O)[C@](c2ccccc2)(C2CCCCC2)N1C(=O)OC	u	-20.7%	u	u	-21.5
CC(C)CC(=O)/C=C/n1c(=S)oc2ccccc21	11.2µM*	-96.1%	2.5	-1.7%	-3.5
Cn1cccc1/C=N/NC(=O)c1sc2ccccc2c1Cl	3.16µM*	0.447µM*	u	-4.0%	-13.4
CCCCOc1ccc(-c2cn3ccccc3n2)cc1[N+](=O)[O-]	-16.0%	-0.5%	25.9	7.94µM*	-14.1
CCc1c(C)nc2c(-c3ccccc3)c(C)[nH]n2c1=O	u	11.2µM*	1.0	-2.2%	-14.7
O=C1CS/C(=N/N=C/c2cccs2)N1	u	0.562µM*	-11.0	2.3%	-2.1
COc1ccc(NC(=O)/C(Cl)=C(/Cl)S(=O)(=O)Cc2ccccc2)cn1	3.16µM*	u	-1.4	-5.1%	-1.1
NS(=O)(=O)c1ccc(N=Nc2ccc(O)c3ncccc23)cc1	u	-34.0%	-0.5	u	-5.8
COC(=O)[C@H](Cc1ccccc1)NC(=O)O[C@H]1C(=O)c2cc(OC)ccc2O[C@@H]1c1ccc(OC)c(Br)c1	9.9%	-0.7%	x	x	x
CCOc1ccc(C2/C(=C(/O)c3ccc(Cl)cc3)C(=O)C(=O)N2CCCN(C)C)cc1OC (configuration not stated)	1.6%	-4.1%	-5.7	x	-25.4
COc1cccc(O)c1CN1CCC(C(=O)Nc2ccc(-c3cccc(C)c3)cc2)CC1	14.1µM*	10µM*	3.0	-16.1%	0.9
SMILES	Gal4-VP16 FLuc	RORg inh	TRPV1 ag	uPA surface inh	TRPV1 potentiator
CCOc1ncccc1C(=O)N1CCN(S(=O)(=O)c2ccc3c(c2)OCCO3)CC1	x	x	3.0	-17.6%	-4.3
C=CS(=O)(=O)c1sc(Cl)c(N2CCOCC2)c1[N+](=O)[O-]	7.08µM*	10µM*	6.3	-7.7%	0.0
O=C(NC1CCSc2ccccc21)c1cc(S(=O)(=O)N2CCOCC2)ccc1Cl (configuration not stated)	x	x	16.8	-4.9%	-12.9
CN(C)Cc1c(-c2ccc(Cl)cc2)nc2ccccn12	u	-41.2%	4.4	2.0%	-0.8
CNC(=S)N/N=C(\C)c1ccc2c(c1)OCCO2	8.91µM*	2.82µM*	3.7	1.7%	5.1
S=C(Nc1ccccc1)N1CCc2ccccc21	15.8µM*	11.2µM*	-2.4	-12.6%	-4.4
COc1ccc(Cn2c(=S)[nH]c3ccccc3c2=O)cc1	10µM*	8.91µM*	u	0.5%	-10.9
C/C(=C\C(=O)c1ccccc1)Nc1ccc(O)cc1	13.0%	u	5.9	-8.2%	0.9
COc1ccc(C(=O)NNC(=O)c2cc3cc(OC)ccc3oc2=O)cc1	3.7%	-7.3%	x	3.9%	x
O=C(Nc1ccc(-n2ccc(C(F)(F)F)n2)cc1)Nc1cccc(Cl)c1	17.8µM*	u	16.7	x	-11.6
O=C(CCN1CCCC1Cc1ccccc1)c1ccc2c(c1)OCCO2 (configuration not stated)	5.62µM*	5.01µM*	u	-6.2%	-0.1
Cn1c(CNc2cccc(Cl)c2)nnc1SCC#N	-12.3%	24.7%	-0.4	-6.3%	-3.0
C/C(=N\NC(=O)c1ccc(-c2ccccc2)cc1)c1ccco1	6.0%	-12.5%	3.4	-0.1%	3.4
COc1ccc(C2C3=C(CCCC3=O)Nc3nc(C(F)(F)F)nn32)cc1OC (configuration not stated)	-11.5%	4.47µM*	-7.7	-6.5%	-3.6
CCOc1ccccc1Nc1nnc(SCC(=O)N(C)C2CCS(=O)(=O)C2)s1 (configuration not stated)	x	x	x	-0.7%	x
CCCCNC(=S)NNC(=O)c1cc(-c2cccnc2)nc2ccccc12	-19.4%	u	-2.0	6.3%	10.6
COC(=O)C1=C[C@@H](C(=O)OC)[C@@H]2C3=C(C(=O)C2(C)C)[C@H](C)n2c(=O)n(C)c(=O)n2[C@@H]3C1	-7.2%	-0.7%	x	x	x
CC1CCCN(C(=O)c2ccc3c(=O)n(Cc4ccc5c(c4)OCO5)c(=S)[nH]c3c2)C1 (configuration not stated)	u	7.94µM*	1.9	x	10.2
CCCOc1cccc(-c2cc(C(=O)N/N=C/c3ccccn3)c3ccccc3n2)c1	1.26µM*	1µM*	-4.3	-11.7%	9.4
Cc1cccc(OCCCn2c(=O)sc3ccccc32)c1	-24.2%	8.91µM*	u	4.0%	-17.8
CC1CN(S(=O)(=O)c2ccccc2)CN1C(=O)N1CCOCC1 (configuration not stated)	2.1%	-20.3%	-4.3	2.3%	5.2
COc1ccccc1CNC(=O)c1c(-c2ccccc2Cl)noc1C	-2.9%	-2.7%	11.4	-13.2%	-6.0
COc1ccc2sc(NC(=O)c3ccco3)nc2c1	u	10µM*	u	u	-12.4
Cc1ccc(NC(=S)c2nc3ccccc3[nH]2)c(C)c1	u	14.1µM*	u	-15.6%	-7.1
CCOc1ccccc1/C=N/NC(=O)c1c(C)nc2ccc(Br)cn12	-3.8%	-25.0%	2.3	-15.6%	4.8
CC(C)(C)OC(=O)NC(CO)c1cn([C@@H](Cc2cc3ccccc3[nH]2)C(=O)N2CCN(C(=O)OC(C)(C)C)CC2)nn1 (some centres not stated)	-6.3%	10.7%	-2.2	20.9%	-0.4
Cc1cc(Cl)cc2sc(NC(=O)c3ccco3)nc12	u	-5.9%	18.5	-5.6%	-5.0
O=C(NNC(=O)c1cc(-c2ccncc2)nc2ccccc12)c1cccc(Cl)c1	x	x	3.9	1.2%	10.9
Cc1ccc(C)c(C(C)NC(=O)c2ccncc2)c1 (configuration not stated)	-2.6%	30.5%	-3.5	3.2%	5.4

High-throughput results (PubChem BioAssay)
